# Measurements as given in PubChem BioAssay AID1159580 (chemical genetic matrix, 2015).
# Values joined by “and” are separate entries in the source; they are usually repeats but may differ in a detail not shown here. Identical values can stand only once. Screen size: about 5,500 compounds; about 2,000 (36%) were called active. About 18% were inconclusive and are not listed. Rule as the data show it: active = normalized growth mostly below about 0.91 (no sharp cut-off); inconclusive = no clear call, values can overlap the other calls; inactive = mostly above about 0.92. The list shows a part of the results. Where a structure was tested more than once in an assay, its records may differ in their call.
# Test: chemical genetic growth profiling, strain panel (AID 1159580);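 also: tested at 20 µM; growth read once vehicle control cultures reached saturation at 30 °C; 1 = growth at the plate median or of vehicle wells; lower values mean less growth of the strain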
# Conditions: growth OD
structure (smiles),measurement,setting,value
O=c1c2ccccc2[se]n1-c1ccccc1,normalized growth,"S. cerevisiae deletion strains, locus YJR075W, strain HOC1, stronger effect = lower value",0.0678 (active)
same,normalized growth,"S. cerevisiae deletion strains, locus YKL068W, stronger effect = lower value",0.0623 (active)
same,normalized growth,"S. cerevisiae deletion strains, locus YKL085W, strain MDH1 (second series), stronger effect = lower value",0.0549 (active)
same,normalized growth,"S. cerevisiae deletion strains, locus YKL085W, strain MDH1, stronger effect = lower value",0.0549 (active)
same,normalized growth,"S. cerevisiae deletion strains, locus YKL160W, strain elf1, stronger effect = lower value",0.0672 (active)
same,normalized growth,"S. cerevisiae deletion strains, locus YKL190W, strain CNB1, stronger effect = lower value",0.0495 (active)
same,normalized growth,"S. cerevisiae deletion strains, locus YKR001C, strain vps1, stronger effect = lower value",0.064 (active)
same,normalized growth,"S. cerevisiae deletion strains, locus YKR026C, strain gcn3, stronger effect = lower value",0.0615 (active)
same,normalized growth,"S. cerevisiae deletion strains, locus YKR091W, strain srl3, stronger effect = lower value",0.0622 (active)
same,normalized growth,"S. cerevisiae deletion strains, locus YLL001W, strain dnm1, stronger effect = lower value",0.0729 (active)
same,normalized growth,"S. cerevisiae deletion strains, locus YLL026W, stronger effect = lower value",0.0595 (active)
same,normalized growth,"S. cerevisiae deletion strains, locus YLL041C, strain sdh2, stronger effect = lower value",0.0595 (active)
same,normalized growth,"S. cerevisiae deletion strains, locus YLR027C, strain aat2, stronger effect = lower value",0.0567 (active)
same,normalized growth,"S. cerevisiae deletion strains, locus YLR039C, strain RIC1, stronger effect = lower value",0.0906 (active)
same,normalized growth,"S. cerevisiae deletion strains, locus YLR058C, strain SHM2, stronger effect = lower value",0.955 (inactive)
same,normalized growth,"S. cerevisiae deletion strains, locus YLR102C, strain apc9, stronger effect = lower value",0.0627 (active)
same,normalized growth,"S. cerevisiae deletion strains, locus YLR113W, strain HOG1, stronger effect = lower value",0.138 (active)
same,normalized growth,"S. cerevisiae deletion strains, locus YLR221C, strain rsa3, stronger effect = lower value",0.061 (active)
same,normalized growth,"S. cerevisiae deletion strains, locus YLR258W, strain gsy2, stronger effect = lower value",0.0609 (active)
same,normalized growth,"S. cerevisiae deletion strains, locus YLR262C, strain YPT6 (second series), stronger effect = lower value",0.0795 (active)
same,normalized growth,"S. cerevisiae deletion strains, locus YLR262C, strain YPT6, stronger effect = lower value",0.0981 (active)
same,normalized growth,"S. cerevisiae deletion strains, locus YLR268W, strain sec22, stronger effect = lower value",0.0733 (active)
same,normalized growth,"S. cerevisiae deletion strains, locus YLR320W, strain mms22, stronger effect = lower value",0.0819 (active)
same,normalized growth,"S. cerevisiae deletion strains, locus YLR330W, strain CHS5, stronger effect = lower value",0.0552 (active)
same,normalized growth,"S. cerevisiae deletion strains, locus YLR342W, strain FKS1 (second series), stronger effect = lower value",0.0785 (active)
same,normalized growth,"S. cerevisiae deletion strains, locus YLR342W, strain FKS1, stronger effect = lower value",0.0773 (active)
same,normalized growth,"S. cerevisiae deletion strains, locus YLR357W, strain rsc2, stronger effect = lower value",0.117 (active)
same,normalized growth,"S. cerevisiae deletion strains, locus YLR370C, strain arc18, stronger effect = lower value",0.0623 (active)
same,normalized growth,"S. cerevisiae deletion strains, locus YLR371W, strain rom2, stronger effect = lower value",0.0624 (active)
same,normalized growth,"S. cerevisiae deletion strains, locus YLR384C, strain iki3, stronger effect = lower value",0.554 (active)
same,normalized growth,"S. cerevisiae deletion strains, locus YLR418C, strain cdc73, stronger effect = lower value",0.0967 (active)
same,normalized growth,"S. cerevisiae deletion strains, locus YML016C, strain PPZ1, stronger effect = lower value",0.0497 (active)
same,normalized growth,"S. cerevisiae deletion strains, locus YML032C, strain rad52, stronger effect = lower value",0.832 (active)
same,normalized growth,"S. cerevisiae deletion strains, locus YML120C, strain ndi1, stronger effect = lower value",0.724 (active)
same,normalized growth,"S. cerevisiae deletion strains, locus YML124C, strain tub3, stronger effect = lower value",0.0602 (active)
same,normalized growth,"S. cerevisiae deletion strains, locus YMR058W, strain fet3, stronger effect = lower value",0.062 (active)
same,normalized growth,"S. cerevisiae deletion strains, locus YMR078C, strain ctf18, stronger effect = lower value",0.0748 (active)
same,normalized growth,"S. cerevisiae deletion strains, locus YMR125W, strain sto1, stronger effect = lower value",0.0783 (active)
same,normalized growth,"S. cerevisiae deletion strains, locus YMR129W, stronger effect = lower value",0.0579 (active)
same,normalized growth,"S. cerevisiae deletion strains, locus YMR205C, strain PFK2, stronger effect = lower value",0.134 (active)
same,normalized growth,"S. cerevisiae deletion strains, locus YMR223W, strain ubp8, stronger effect = lower value",0.0699 (active)
same,normalized growth,"S. cerevisiae deletion strains, locus YMR231W, strain pep5, stronger effect = lower value",0.0661 (active)
same,normalized growth,"S. cerevisiae deletion strains, locus YMR263W, strain SAP30, stronger effect = lower value",0.065 (active)
same,normalized growth,"S. cerevisiae deletion strains, locus YMR307W, strain GAS1, stronger effect = lower value",0.116 (active) and 0.922 (inactive)
same,normalized growth,"S. cerevisiae deletion strains, locus YNL067W, strain RPL9B, stronger effect = lower value",0.0566 (active)
same,normalized growth,"S. cerevisiae deletion strains, locus YNL071W, strain lat1, stronger effect = lower value",0.0612 (active)
same,normalized growth,"S. cerevisiae deletion strains, locus YNL128W, strain TEP1, stronger effect = lower value",0.0628 (active)
same,normalized growth,"S. cerevisiae deletion strains, locus YNL153C, strain GIM3, stronger effect = lower value",0.0713 (active) and 0.0822 (active)
same,normalized growth,"S. cerevisiae deletion strains, locus YNL175C, strain NOP13, stronger effect = lower value",0.998 (inactive)
same,normalized growth,"S. cerevisiae deletion strains, locus YNL183C, strain NPR1, stronger effect = lower value",0.841 (inactive)
same,normalized growth,"S. cerevisiae deletion strains, locus YNL197C, strain WHI3, stronger effect = lower value",0.924 (inactive)
same,normalized growth,"S. cerevisiae deletion strains, locus YNL209W, strain ssb2, stronger effect = lower value",0.0633 (active)
same,normalized growth,"S. cerevisiae deletion strains, locus YNL224C, strain SQS1, stronger effect = lower value",0.826 (active)
same,normalized growth,"S. cerevisiae deletion strains, locus YNL233W, strain BNI4, stronger effect = lower value",0.0552 (active)
same,normalized growth,"S. cerevisiae deletion strains, locus YNL248C, strain rpa49, stronger effect = lower value",0.0871 (active)
same,normalized growth,"S. cerevisiae deletion strains, locus YNL250W, strain rad50, stronger effect = lower value",0.101 (active)
same,normalized growth,"S. cerevisiae deletion strains, locus YNL271C, strain bni1, stronger effect = lower value",0.0626 (active)
same,normalized growth,"S. cerevisiae deletion strains, locus YNL298W, strain CLA4, stronger effect = lower value",0.0625 (active)
same,normalized growth,"S. cerevisiae deletion strains, locus YNL307C, strain MCK1, stronger effect = lower value",0.0743 (active)
same,normalized growth,"S. cerevisiae deletion strains, locus YNL322C, strain KRE1 (second series), stronger effect = lower value",0.299 (active)
same,normalized growth,"S. cerevisiae deletion strains, locus YNL322C, strain KRE1, stronger effect = lower value",0.0495 (active) and 0.989 (inactive)
same,normalized growth,"S. cerevisiae deletion strains, locus YNR049C, strain mso1, stronger effect = lower value",0.0582 (active)
same,normalized growth,"S. cerevisiae deletion strains, locus YNR052C, strain pop2, stronger effect = lower value",0.851 (active)
same,normalized growth,"S. cerevisiae deletion strains, locus YOL006C, strain TOP1, stronger effect = lower value",0.102 (active)
same,normalized growth,"S. cerevisiae deletion strains, locus YOL012C, strain htz1",0.238 (inactive)
same,normalized growth,"S. cerevisiae deletion strains, locus YOL147C, strain pex11, stronger effect = lower value",1.01 (inactive)
same,normalized growth,"S. cerevisiae deletion strains, locus YOR001W, strain rrp6, stronger effect = lower value",0.459 (active)
same,normalized growth,"S. cerevisiae deletion strains, locus YOR061W, strain CKA2, stronger effect = lower value",0.0469 (active)
same,normalized growth,"S. cerevisiae deletion strains, locus YOR069W, strain VPS5, stronger effect = lower value",0.0489 (active)
same,normalized growth,"S. cerevisiae deletion strains, locus YOR070C, strain gyp1, stronger effect = lower value",0.0603 (active)
same,normalized growth,"S. cerevisiae deletion strains, locus YOR080W, strain dia2, stronger effect = lower value",0.803 (active)
same,normalized growth,"S. cerevisiae deletion strains, locus YOR083W, strain WHI5 (second series), stronger effect = lower value",0.0766 (active)
same,normalized growth,"S. cerevisiae deletion strains, locus YOR083W, strain WHI5, stronger effect = lower value",0.0645 (active)
same,normalized growth,"S. cerevisiae deletion strains, locus YOR106W, strain vam3, stronger effect = lower value",0.0667 (active)
same,normalized growth,"S. cerevisiae deletion strains, locus YOR136W, strain idh2, stronger effect = lower value",0.0722 (active)
same,normalized growth,"S. cerevisiae deletion strains, locus YOR144C, strain elg1, stronger effect = lower value",1.01 (inactive)
same,normalized growth,"S. cerevisiae deletion strains, locus YOR184W, strain ser1, stronger effect = lower value",0.0757 (active)
same,normalized growth,"S. cerevisiae deletion strains, locus YOR231W, strain MKK1, stronger effect = lower value",0.118 (active)
same,normalized growth,"S. cerevisiae deletion strains, locus YOR265W, strain rbl2, stronger effect = lower value",0.0602 (active)
same,normalized growth,"S. cerevisiae deletion strains, locus YOR270C, strain vph1, stronger effect = lower value",0.103 (active)
same,normalized growth,"S. cerevisiae deletion strains, locus YOR290C, strain snf2, stronger effect = lower value",0.888 (inactive)
same,normalized growth,"S. cerevisiae deletion strains, locus YOR316C, strain cot1, stronger effect = lower value",0.063 (active)
same,normalized growth,"S. cerevisiae deletion strains, locus YPL051W, strain arl3, stronger effect = lower value",0.0663 (active)
same,normalized growth,"S. cerevisiae deletion strains, locus YPL055C, strain LGE1, stronger effect = lower value",0.0731 (active)
same,normalized growth,"S. cerevisiae deletion strains, locus YPL078C, strain atp4, stronger effect = lower value",0.707 (active)
same,normalized growth,"S. cerevisiae deletion strains, locus YPL106C, strain sse1, stronger effect = lower value",0.105 (active)
same,normalized growth,"S. cerevisiae deletion strains, locus YPL240C, strain hsp82, stronger effect = lower value",0.0588 (active)
same,normalized growth,"S. cerevisiae deletion strains, locus YPL241C, strain CIN2, stronger effect = lower value",0.0501 (active) and 0.992 (inactive)
same,normalized growth,"S. cerevisiae deletion strains, locus YPL256C, strain CLN2, stronger effect = lower value",0.113 (active)
same,normalized growth,"S. cerevisiae deletion strains, locus YPR119W, strain clb2, stronger effect = lower value",0.0638 (active)
same,normalized growth,"S. cerevisiae deletion strains, locus YPR141C, strain kar3, stronger effect = lower value",0.0669 (active)
same,normalized growth,"S. cerevisiae deletion strains, locus YPR163C, strain tif3, stronger effect = lower value",0.0717 (active)
same,normalized growth,"S. cerevisiae deletion strains, locus YPR167C, strain met16, stronger effect = lower value",0.0625 (active)
same,normalized growth,"S. cerevisiae deletion strains, strain wtn01, stronger effect = lower value",0.0617 (active)
same,normalized growth,"S. cerevisiae strains, strain wild type, stronger effect = lower value",0.0481 (active)
